# The supplement of paper PMC10338343
# ± gives the standard deviation.
# Test system: MILI (PIWIL2) piRISC loaded with piRNA #1 (26 nt)
# Assay: pre-steady-state target cleavage rate (min^-1); guide: piRNA #1 5'p-UGAGGUAGUAGGUUGUAUAGUAUCCA; MIWI and MILI are mouse PIWI proteins and EfPiwi is from a freshwater sponge; tags in brackets are library labels; higher = faster piRNA-guided slicing of the target
# Conditions: auxiliary factor: 500 nM mouse GTSF1
# Outline: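 Cleave-'n-Seq measured uncleaved targets by sequencing after a transcribed, DNA-blocked target RNA library […] was mixed with 1 nM active affinity-purified piRISC holding one synthetic guide, with or without 500 nM GTSF1 partner protein, at 33 °C in HEPES–potassium acetate buffer for 0–8 or 0–960 min. Counts were normalised to depth and to weakly complementary targets, three trials were pooled, and k3 was capped at 0.0001 min^-1. A burst-and-steady-state fit gave the pre-steady-state cleavage rate.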
# 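Further: 1 nM active piRISC with 0.1 nM target library at 33 °C single turnover.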
row,Sequence,pre-steady-state target cleavage rate
1,GGAGACCUUACUAUACAACCUACAAGCUCA,0.103 ± 0.03
2,GGAGACCUAUGUAUACAAGCUUCUACCUCA,0.0107 ± 0.0027
3,GGAGACCUAUGAUAUGUUCCUACUACCUGA,< 0.0001
4,GGAGACCUAUGAUAUCAAGCUACUACCUCA,0.00559 ± 0.0019
5,GGAGACCUAUGAUUACAACCUACAUACCUCA,0.00484 ± 0.0019
6,GGAGACCUAUCUAUACAACCUAAUACCUCA,0.0234 ± 0.0057
7,GGAGAGGAUUCUAUACAACCUACUACGUCA,0.0519 ± 0.0081
8,GGAGACCUAUGAUAACAACCUACUACCUUA,0.00415 ± 0.003
9,GGAGACCUAUGAUUGACAACCUACUACCUCA,0.00768 ± 0.0032
10,GGAGACCUAACUAUACAACCUAGCUACCUCA,0.0209 ± 0.008
11,GGAGACCUAACUAUACAAGCUACAACCUCA,0.182 ± 0.026
12,GGAGACCUAACUUUACAACCUACUACGUCA,0.0224 ± 0.01
13,GGAGACCAUAGUAUACAAGCUACUACCUCA,0.16 ± 0.015
14,GGAGACCUUACUAAACAUCCUACUACCUCA,0.208 ± 0.017
15,GGAGACCUUACUAUACAUGGUACUACCUCA,0.00395 ± 0.0029
16,GGAGACCUAUCUAAACAACCUACUACGUCA,0.0213 ± 0.0039
17,GGAGACCUAUGUUUACAACCUACUAGCUCA,0.00692 ± 0.0034
18,GGAGACGAUACUAUAGAACCUACUACCACA,0.0976 ± 0.015
19,GGAGAGGAACUAUACAACCUACUACCUCA,0.167 ± 0.013
20,GGAGACCUUACUAUACACCUACUACCUCA,0.00774 ± 0.0034

row,Sequence,pre-steady-state target cleavage rate
1,GGAGAGGAUACUAUACAACCUACUACCUACA,0.133 ± 0.016
2,GGAGACCUAUGUAUACAACCUAUUACCUCA,0.0697 ± 0.0079
3,GGAGACCUAACUAUACAACCUACUACCAUCA,0.261 ± 0.038
4,GGAGACCUAUGAUUACAACCUACUACCGCA,0.00418 ± 0.004
5,GGAGUGGAUACUAUUGUACCUACUACCUCA,0.115 ± 0.0083
6,GGAGACCUAUCUAUACAACCUACUACACUCA,0.179 ± 0.022
7,GGAGACCUAUGAUAUGUUCCUACUACCAGA,< 0.0001
8,GGAGACCUAUGUAUACAACCUUCAACCUCA,0.00276 ± 0.0024
9,GGAGACCUAUGACUACAACCUACUACCUCA,0.00416 ± 0.0019
10,GGAGAGGAUACUAUUCUACCUACUACCUCA,0.179 ± 0.013
11,GGAGACCUAUCUCAUACAACCUACUACCUCA,0.0664 ± 0.01
12,GGAGACCUUACUAUAAACCUACUACCUCA,0.00481 ± 0.0027
13,GGAGACCUUACUGUACAACCUACUACCUCA,0.163 ± 0.029
14,GGAGACCUUACUAUACAUCCAACUACCUCA,0.0082 ± 0.003
15,GGAGACCUAUGAAUACCAACCUACUACCUCA,0.00269 ± 0.0026
16,GGAGACCUAUGUAUACAACGUACUACCUCA,0.00969 ± 0.0018
17,GGAGACCAUACUAAACUACCUACUACCUCA,0.142 ± 0.013
18,GGAGAGGAUUCUAUACAACCUACUUCCUCA,0.00504 ± 0.0027
19,GGAGACCUAUCAAUAGAACCUACUACCUCA,0.0159 ± 0.0039
20,GGAGACGAUACAAUACAACCUACUUCCUCA,0.126 ± 0.024
